Among the test systems are NCI-H23 lung; NCI-H226 lung; NCI-H322M lung; HOP-62 NSCLC; NCI-H460 lung; HOP-92 NSCLC; NCI-H522 lung; A549/ATCC NSCLC; 786-0 renal; COLO 205 colon; DU-145 prostate; K-562 leukemia; MALME-3M melanoma; MDA-MB-231 breast; RXF 393 renal; SF-268 CNS; SF-295 CNS; SF-539 CNS; UACC-257 melanoma; M14 melanoma.
Experiment in all cases: NCI-60 one-dose screen, 48 h (100 = growth as untreated, 0 = no growth, -100 = all killed)
What all share (settings): 10 µM unless noted

The panel holds about 83,000 compounds, 20% with a hit somewhere; the sample as a whole holds those more often.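 Interpretation: 100, growth as untreated; towards 0, rising growth inhibition; 0, no net growth; 0 to -100, cell death. Compounds scoring below 10 were considered active.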 Values without a mark were called inactive. The source made the active and inactive calls.

`C/C(Cc1ccc(Cl)cc1)=C(\c1ccc(OCCN2CCCCCC2)cc1)c1ccc(OC(=O)c2ccccc2)cc1`: the growth in the assay with NCI-H23 lung was 46.8%; in the assay on NCI-H226 lung, 86.2%; in the assay with NCI-H322M lung it was 70%; with HOP-62 NSCLC, 81%; in the assay with NCI-H460 lung, 3.3% (active); in the assay with HOP-92 NSCLC it was -4.45% (active). Further, the growth with NCI-H522 lung is 62.4%; in the assay with A549/ATCC NSCLC it was 54.3%; in the assay with 786-0 renal, 12%; in the assay on COLO 205 colon it was 44.7%; in the assay on DU-145 prostate, 55.6%; with K-562 leukemia, 1.83% (active). In addition, the growth is 11.7% with MALME-3M melanoma; 39.7% in the assay on MDA-MB-231 breast; 22% in the assay with RXF 393 renal; 37.1% in the assay on SF-268 CNS; 56% with SF-295 CNS; 71% in the assay on SF-539 CNS. Besides, the growth in the assay on UACC-257 melanoma is 45.2%; in the assay with M14 melanoma, -49.8% (active).
With `COC(=O)c1ccc2cc(OC)c(OC)cc2c1`, the growth was 102% in the assay on NCI-H23 lung; 97.6% in the assay on NCI-H226 lung; 108% in the assay on NCI-H322M lung; 107% in the assay on HOP-62 NSCLC; 108% in the assay on NCI-H460 lung; 94.4% with HOP-92 NSCLC. Also, the growth in the assay with NCI-H522 lung is 98.9%; with A549/ATCC NSCLC it was 77.4%; with 786-0 renal, 91.9%; with COLO 205 colon it was 122%; with DU-145 prostate, 116%; with K-562 leukemia, 115%. Besides, the growth was 117% in the assay on MALME-3M melanoma; 127% with MDA-MB-231 breast; 97% with RXF 393 renal; 114% in the assay on SF-268 CNS; 70.4% in the assay with SF-295 CNS; 116% in the assay on SF-539 CNS. Further, the growth was 103% in the assay with UACC-257 melanoma and 110% in the assay with M14 melanoma.
With `CCOC(=O)c1cnn(CC(C)O)c1NC(=O)NCc1cccc(F)c1` (stereo not given), the growth was 97.5% in the assay with NCI-H23 lung; 103% in the assay with NCI-H226 lung; 97.7% in the assay on NCI-H322M lung; 100% in the assay on HOP-62 NSCLC; 105% in the assay with NCI-H460 lung; 68% in the assay with HOP-92 NSCLC. Moreover, the growth in the assay on NCI-H522 lung was 66%; with A549/ATCC NSCLC, 100%; in the assay with 786-0 renal it was 95.1%; in the assay with COLO 205 colon, 118%; in the assay on DU-145 prostate, 96.7%; in the assay with K-562 leukemia, 81.1%. Further, the growth in the assay with MALME-3M melanoma is 99.2%; in the assay with MDA-MB-231 breast it was 106%; in the assay on RXF 393 renal, 111%; in the assay on SF-268 CNS, 101%; in the assay with SF-295 CNS, 99.9%; in the assay on SF-539 CNS it was 98.2%. For the same molecule, the results for the growth in the assay on UACC-257 melanoma and with M14 melanoma were 99.7% and 83.2%, respectively.
Take `CN(C)CCCn1c2c(c3cnccc3c1=O)C(=O)c1ccccc1-2`: the growth in the assay with NCI-H23 lung is -10.7% (active); with NCI-H226 lung, -13.8% (active); in the assay with NCI-H322M lung, -7.53% (active); with HOP-62 NSCLC, -1.96% (active); in the assay on NCI-H460 lung it was -27.2% (active); in the assay on HOP-92 NSCLC it was -9.59% (active). Further, the growth with NCI-H522 lung was -28.2% (active); in the assay on A549/ATCC NSCLC, 11.3%; in the assay with 786-0 renal, -4.55% (active); with COLO 205 colon it was -25% (active); in the assay with DU-145 prostate it was -16.9% (active); in the assay on K-562 leukemia, 3.18% (active). In addition, the growth with MALME-3M melanoma is -45.7% (active); in the assay with MDA-MB-231 breast, 0.187% (active); in the assay on RXF 393 renal, -28.4% (active); with SF-268 CNS, -3.3% (active); in the assay on SF-295 CNS it was 6.47% (active); in the assay on SF-539 CNS it was -6.26% (active). Moreover, the growth was -26.8% (active) in the assay on UACC-257 melanoma and -47.9% (active) with M14 melanoma.
Consider `Cc1c(C(C)(C)O)cn2ncnc(Oc3ccc(NC(=O)Nc4ccc(Cl)c(C(F)(F)F)c4)c(F)c3)c12`, for which the growth in the assay on NCI-H23 lung is 30.6%; in the assay with NCI-H226 lung, 62.6%; with NCI-H322M lung, 92.1%; in the assay with HOP-62 NSCLC, 101%; in the assay on NCI-H460 lung, 25.9%; in the assay on HOP-92 NSCLC, 36.4%. In addition, the growth in the assay on NCI-H522 lung is 39.9%; in the assay on A549/ATCC NSCLC, 41.2%; with 786-0 renal it was 64.8%; with COLO 205 colon it was 72.8%; in the assay on DU-145 prostate, 80.6%; with K-562 leukemia, 25.4%. In addition, the growth with MALME-3M melanoma was 91.4%; in the assay with MDA-MB-231 breast, 73.3%; in the assay on RXF 393 renal, 72.4%; in the assay with SF-268 CNS it was 63.6%; in the assay on SF-295 CNS, 36.4%; with SF-539 CNS, 41%. For the same molecule, the growth with UACC-257 melanoma was 80%; in the assay on M14 melanoma it was 55.1%.
As for `CC[C@H](Nc1nc(N)nc(C)c1C#N)c1nc2cccc(CN(C)c3ncc(C(=O)NO)cn3)c2c(=O)n1-c1ccccc1`, the growth is 11.6% in the assay with NCI-H23 lung; 24.3% in the assay with NCI-H226 lung; 5.95% (active) in the assay with NCI-H322M lung; 11.4% with HOP-62 NSCLC; 10.8% in the assay on NCI-H460 lung; -28.3% (active) in the assay on HOP-92 NSCLC. Further, the growth in the assay on NCI-H522 lung was -45.2% (active); in the assay with A549/ATCC NSCLC, 27.4%; in the assay on 786-0 renal it was 11.9%; in the assay with COLO 205 colon it was -55.8% (active); in the assay on DU-145 prostate, 18.5%; in the assay with K-562 leukemia, 8.69% (active). For the same molecule, the growth in the assay with MALME-3M melanoma was 8.44% (active); in the assay with MDA-MB-231 breast it was -12.6% (active); with RXF 393 renal it was -61% (active); with SF-268 CNS, 12.1%; in the assay with SF-295 CNS, -8.31% (active); in the assay on SF-539 CNS, 8.35% (active). Moreover, the growth with UACC-257 melanoma is -20.8% (active); with M14 melanoma, 9.1% (active).
`CC(C)(C)c1ccc(C(=O)N/N=C/c2ccc(O)cc2O)cc1`: the growth with NCI-H23 lung was 19.1%; in the assay with NCI-H226 lung, 12.1%; with NCI-H322M lung, 26.8%; in the assay on HOP-62 NSCLC it was 17.9%; in the assay on NCI-H460 lung, 0.52% (active); with HOP-92 NSCLC, 33.6%. Also, the growth in the assay with NCI-H522 lung is 33.4%; with A549/ATCC NSCLC, 11.8%; in the assay on 786-0 renal, 19.7%; in the assay with COLO 205 colon, 14.7%; in the assay on DU-145 prostate, 24.5%; in the assay on K-562 leukemia, 14.2%. Further, the growth is 11.9% with MALME-3M melanoma; 35.1% in the assay on MDA-MB-231 breast; -4% (active) in the assay with RXF 393 renal; 19.9% in the assay on SF-268 CNS; 16.6% with SF-295 CNS; 11.2% in the assay with SF-539 CNS. In addition, the results for the growth in the assay with UACC-257 melanoma and in the assay on M14 melanoma were 3.68% (active) and -10.3% (active), respectively.
Turning to `O=C(/C=C/c1ccccc1Cl)c1cccc(OCCCCOc2cccc(C(=O)/C=C/c3ccccc3Cl)c2)c1`, the growth in the assay with NCI-H23 lung was 96.5%; with NCI-H226 lung it was 90.3%; with NCI-H322M lung it was 99.9%; in the assay on HOP-62 NSCLC it was 103%; with NCI-H460 lung, 99.6%; in the assay on HOP-92 NSCLC, 94.4%. In addition, the growth in the assay with NCI-H522 lung was 97.1%; with A549/ATCC NSCLC it was 95.3%; with 786-0 renal, 103%; with COLO 205 colon it was 107%; with DU-145 prostate, 102%; with K-562 leukemia, 99.2%. Further, the growth in the assay on MALME-3M melanoma is 91.9%; in the assay with MDA-MB-231 breast, 102%; in the assay with RXF 393 renal, 99.6%; with SF-268 CNS, 106%; with SF-295 CNS, 104%; in the assay on SF-539 CNS it was 101%. The values for the growth in the assay with UACC-257 melanoma and in the assay with M14 melanoma were 98.2% and 86.5%, respectively.
